Laboratory results reported in PubChem BioAssay AID1851 (National Center for Advancing Translational Sciences (NCATS), 2009).
Values joined by “and” are separate entries in the source; they are usually repeats but may differ in a detail not shown here. Equal values may be shown once. About 5,700 (36%) of roughly 16,000 compounds were called active. About 24% were inconclusive and are not listed. The call rests on the fitted dose curve; in most records, active means well fitted curve in the direction sought with a large enough effect; inconclusive means small, poorly fitted or top-dose-only effect, or effect the other way; inactive means no such curve, though single readings can be large or run the other way. The list shows a part of the results. Peptide text beside a SMILES is read from it.

biological target: Cytochrome P450 1A2 (Homo sapiens) (UniProt P05177); assay: Cytochrome panel assay with activity outcomes; conditions: recombinant CYP, pro-luciferin dealkylation, luminescence, p450-cyp1a2; series mostly up to 57.1 µM
Sequence (P05177 whole entry, looked up): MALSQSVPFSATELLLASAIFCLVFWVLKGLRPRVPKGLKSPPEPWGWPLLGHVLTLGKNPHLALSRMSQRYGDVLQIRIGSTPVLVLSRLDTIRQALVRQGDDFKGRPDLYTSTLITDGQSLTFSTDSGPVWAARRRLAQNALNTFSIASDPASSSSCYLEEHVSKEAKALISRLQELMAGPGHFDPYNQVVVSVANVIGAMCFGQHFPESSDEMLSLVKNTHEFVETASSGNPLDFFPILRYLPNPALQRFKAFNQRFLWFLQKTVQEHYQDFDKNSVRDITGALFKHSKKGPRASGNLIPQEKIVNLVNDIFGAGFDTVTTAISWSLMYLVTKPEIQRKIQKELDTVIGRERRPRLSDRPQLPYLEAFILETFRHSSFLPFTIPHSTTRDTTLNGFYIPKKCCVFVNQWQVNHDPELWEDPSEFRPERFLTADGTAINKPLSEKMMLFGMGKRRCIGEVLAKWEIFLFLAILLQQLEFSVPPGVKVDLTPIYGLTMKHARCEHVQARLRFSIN
On the % scale 0 is the no-effect control and ±100 the full control effect.

AC50, active:
CN(Cc1ccco1)c1ncncc1-c1cccnc1 5010 nM
Cc1oc(-c2ccccc2)cc1C(=O)Nc1ccc(N(C)C)cc1 1410 nM
COc1ccc(S(=O)(=O)N2CCN(CC(=O)Nc3cc(OC)cc(OC)c3)CC2)cc1 22400 nM
COc1ccccc1CCn1c(=O)c(-c2ccc(Cl)cc2)nc2cncnc21 631 nM
CC(=O)N1CCC2(CC1)CCN(c1ccc(-c3ccccc3)cc1)CC2 10000 nM
CCNc1ncc2nc(-c3cccs3)c(=O)n(C)c2n1 1580 nM
CCC(O)CNc1nc(-n2nc(C)cc2C)nc2sc3c(c12)CC(C)(C)OC3 (stereo not given) 14100 nM
Cc1nnc(-c2cnn(-c3ccccc3)c2N)n1Cc1ccccc1 14100 nM
CCCC[C@@H]1C[C@H]1C(NC(=O)c1ccco1)c1ccc(Cl)cc1 (stereo not given in full) 794 nM
O=c1cnc2cnc(Nc3ccccc3)nc2n1Cc1cccs1 1000 nM
CN(C)c1ccc(-c2nccc(NCc3cccs3)n2)cc1 398 nM
Cc1cc(SCC(=O)c2cccs2)nc2c(C)cccc12 891 nM
Cc1cccc(CNc2ccnc(-c3ccoc3)n2)c1 2000 nM
COc1ccc2cc3cc(C(=O)Nc4ccc5c(c4)OCO5)oc3nc2c1 501 nM
CCOc1cccc2cc(C(N)=O)c(=NCc3ccccc3)oc12 2240 nM
CCNc1ncc2nc(-c3cn(C)c4ccccc34)c(=O)n(Cc3cccs3)c2n1 6310 nM
O=C(O)c1ccccc1/C=N\N=C1c2ccccc2-c2ccccc21 316 nM
C=Cc1c(C)c2cc3[nH]c(cc4nc(cc5nc(cc1[nH]2)C(C)=C5CCC(=O)O)C(CCC(=O)O)=C4C)c(C)c3C=C 6310 nM
CS(=O)(=O)c1nc2ccccc2n1Cc1ccccc1 11200 nM
Cc1cccc(NC(=O)c2onc3c2CCCC3)c1C 2240 nM
COc1cc(O)oc1C=Nc1ccc(Cl)cc1 2240 nM
CCCCNC(=S)NNC(=O)c1csc2c1CCC(C)C2 (stereo not given) 14100 nM
CCOC(=O)c1cc2c(C(F)(F)F)cc(-c3ccccc3)nc2o1 3550 nM
N=C1[C@@H](O)[C@]2(I)c3ccccc3N3C(=N)[C@H](O)[C@@H]4c5ccccc5N1[C@@H]4[C@@H]32 2510 nM
C#CCSc1nncn1C(=O)/C=C/c1ccccc1 15800 nM
C/C(=N\NC(=O)c1ccc(Cl)cc1)c1cccc(NC(=O)C(C)C)c1 3550 nM
CC(=O)NCCNc1ncncc1-c1ccc(N(C)C)cc1 6310 nM
COc1ccc(Oc2ncc3nc(-c4ccc(Cl)cc4)c(=O)n(C)c3n2)cc1 631 nM

AC50, inactive:
CN1c2ccccc2C(O)=C(C(=O)Nc2ccccc2)S1(=O)=O
CN(C)CCO[C@@H](c1ccc(Cl)cc1)c1ccccn1
O=C(O)CCc1ccc(-c2ccc(Cl)cc2)n1CCC(=O)O
COc1ccccc1CN1CCCC2(CCN(C(=O)c3csnn3)CC2)C1
COc1ccc(CN(C(=O)Cc2cccs2)C(C(=O)NC2CCCC2)c2ccncc2)cc1 (stereo not given)
CCNC(=S)NNC(=O)c1cc(CC(C)C)nc2ccccc12
COc1ccc(N2CCN(C(=S)Nc3cccc(C)c3)CC2)cc1
c1ccc(C(c2ccccc2)N2CCC3(CCNCC3)CC2)cc1
Cn1c(=O)[nH]c(=O)c2c1nc(NCCCO)n2CCCc1ccccc1
CC(C)CN1CCC2(CC1)CCN(C(=O)c1ccncc1)CC2
CC(=O)N[C@@H](CC(=O)O)C(=O)N[C@@H](CCC(=O)O)C(=O)O (Ac-Asp-Glu-OH)
Cc1ccc(OCC(=O)NNC(=O)CCC(=O)NCc2ccccc2)cc1
Nc1ccc(S(=O)(=O)NC(=O)c2ccccc2)cc1
NC/C=C\C(=O)O
CCC(C)[C@H](NC(=O)Nc1ccc(Oc2ccccc2)cc1)C(=O)O (stereo not given in full)
COc1cc2c(cc1OC)-c1cc3ccc(OC)c(OC)c3c[n+]1CC2
CC(=O)N(NC(=O)c1ccccc1Cl)C1CC(=O)N(c2ccc(C)cc2)C1=O (stereo not given)
S=c1[nH]nc(-c2ccncc2)n1CC1CCCO1 (stereo not given)
O=C(c1cnccn1)N1CCC2(CCN(Cc3nccs3)CC2)CC1
O=C(CSc1ccccc1)Nc1ccc(N2CCN(c3ccccc3)CC2)c(F)c1
CCC(C(=O)c1ccccc1)N(C(=O)c1ccccc1Cl)N1C(=O)C2C3C=CC(C3)C2C1=O (stereo not given)
CCCC(=O)Nc1ccc(C(=O)Nc2cc(C(F)(F)F)ccc2Cl)cc1
O=C(c1cccc(F)c1)N1CCC2(CCN(Cc3cc(C(F)(F)F)cc(C(F)(F)F)c3)CC2)CC1

activity, negative = inhibition, inactive:
Cc1ccc(S(=O)(=O)N[C@H]2COC(=O)C/C=C\[C@H](C)[C@@H](NS(=O)(=O)c3ccc(C)cc3)COC(=O)C/C=C\[C@@H]2C)cc1 -10.6% [at 11.4 µM]
C[C@@H]1CN2[C@H](c3ccc(Br)cc3)[C@H](C)CC[C@H]2C(=O)O1 -6.13% [at 11.4 µM]
Cc1[nH]c(N)nc(=S)c1CCC(=O)O -11.2% [at 11.4 µM]
O=C(O)[C@@H]1[C@@H](C(=O)Nc2ncccn2)[C@@H]2C=C[C@@H]1O2 -13.2% [at 2.29 µM]
O=C(O)[C@@H]1[C@@H](C(=O)Nc2ccccc2)[C@@H]2C=C[C@@H]1O2 -18.1% [at 2.29 µM]
COC(=O)[C@@H]1CC[C@H](C)[C@@H](c2ccc(C)cc2)N1C(=O)c1ccc(/C=N\O[C@@H](C)c2cn([C@H](CO)Cc3ccccc3)nn2)cc1 -8.03% [at 11.4 µM] and -18.7% [at 11.4 µM]
CC1(C)N=C(N)N=C(N)N1c1cccc(CSc2ccccc2)c1 -17.2% [at 2.29 µM]
c1ccc([C@H](c2cccc3c2ccc2ccccc23)[C@H](c2ccccc2)c2cccc3c2ccc2ccccc23)cc1 -9.37% [at 11.4 µM]
Cc1ccc(S(=O)(=O)N[C@H](C(=O)O)C(C)C)cc1 -11% [at 11.4 µM]
